Screens deposited in PubChem by National Center for Advancing Translational Sciences (NCATS).
SW480 rereplic: inducers of DNA re-replication in SW480 colon cancer cells; SW480 DNA re-replication, Hoechst DNA content imaging, 48 h; Potency, µM (highest dose often 46.1 µM), inactives show top-dose re-replication activation, hits mostly activators; 1.8% of 340,000 active; further: potency means the concentration at half of the fitted maximal effect; % of control where 0% means no effect; nearly all actives have a fitted effect of over 55% in size
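Cells (250 per well) received 23 nL compound or DMSO by pin tool and were kept 48 hr at 37 C, 5% CO2. Nuclei were then stained with Hoechst for 40 min and scanned for DNA content.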
DRD3 antagonist: antagonists of human D3 dopamine receptor. P35462. max response, negative = inhibition, %. D3R cells, DiscoveRx beta-arrestin luminescence, antagonist mode; hits give low values. 2.5% of 360,000 active; in the data active means max response below about -50%; inconclusive means no clear call, values can overlap the other calls; further: on the % scale 0 is the no-effect control and ±100 the full control effect
Target sequence (P35462 whole entry, looked up): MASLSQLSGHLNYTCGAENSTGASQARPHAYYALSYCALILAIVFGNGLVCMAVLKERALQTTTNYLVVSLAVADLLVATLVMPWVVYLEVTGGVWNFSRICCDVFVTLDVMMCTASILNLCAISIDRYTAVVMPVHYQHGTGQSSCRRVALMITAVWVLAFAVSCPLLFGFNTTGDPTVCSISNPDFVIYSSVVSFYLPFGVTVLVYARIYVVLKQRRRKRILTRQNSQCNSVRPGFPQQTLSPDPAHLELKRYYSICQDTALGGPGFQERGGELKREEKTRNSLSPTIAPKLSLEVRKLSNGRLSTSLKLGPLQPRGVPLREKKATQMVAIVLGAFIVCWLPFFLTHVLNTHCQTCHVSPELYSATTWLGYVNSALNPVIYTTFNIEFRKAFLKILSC
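Cells expressing the human receptor were seeded at 1500 cells/well, incubated overnight at 37 degrees C in 5% CO2, then exposed to library compounds with dopamine controls for 90 minutes at 37 degrees C before luminescent detection.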
MCF10A rerep: DNA re-replication induction in MCF 10a cells; MCF 10A DNA re-replication, Hoechst nuclear intensity, 48 h; Potency, µM (highest dose often 46.1 µM), for inactives: at the top dose activity, positive = re-replication, actives largely listed as activators; 2.9% of 350,000 active; further: potency means the concentration at half of the fitted maximal effect; % of control where 0% means no effect; nearly all actives have a fitted effect of over 50% in size
KB-V1 MDR tox: KB-V1 MDR subline cytotoxicity; 3.4% of 400,000 active; Potency, µM (doses to about 46.1 µM), hits mostly cytotoxic; KB-V1 MDR cells viability, CellTiter-Glo, 72 h; AID 1347076; further: potency means the concentration at half of the fitted maximal effect; on the % scale 0 is the no-effect control and ±100 the full control effect; nearly all actives have a fitted effect of over 60% in size
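Readout: CellTiter-Glo luminescence, 10 min after addition. Cells: KB-V1 MDR subline, 72 h at 37 degrees C with compound. Analysis: corrected, normalized data fitted to concentration-effect curves.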
KB-3-1 cytotox: KB-3-1 parental cell cytotoxicity | KB-3-1 viability, CellTiter-Glo ATP luminescence, 72 h | Potency, µM (series often up to 46.1 µM), most hits filed as cytotoxic | 1.4% of 400,000 active | AID 1347075; further: potency means the concentration at half of the fitted maximal effect; on the % scale 0 is the no-effect control and ±100 the full control effect; nearly all actives have a fitted effect of over 60% in size
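Here the drug-naive KB-3-1 line serves as comparator for MDR sub-line selectivity; cells received compound titrations, 72 h at 37 °C, then CellTiter-Glo readout.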
DRD3 agonist: D3 dopamine receptor (human) agonism. P35462. D3R DiscoveRx beta-arrestin cells, luminescence, 90 min. 0.58% of 410,000 active. max activation, %. AID 652048; in the data active means max activation above about 30%; further: 0% is about no effect
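Cells at 1500/well, incubated overnight, then treated with pinned compounds (dopamine as control) for 90 min at 37 degrees C. DiscoveRx reagent added for 30 - 60 minutes at room temperature; luminescence read.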
The depositor's hits bear a star; i = inactive; ? = inconclusive; . = not tested or not shown; ! = a repeat was not active; [ ] = remark or other dose. An excerpt weighted towards active compounds, which were near 8.9% of everything screened. Unless noted, the call rests on the fitted dose curve; in most records, active means well fitted curve in the direction sought with a large enough effect; inconclusive means small, poorly fitted or top-dose-only effect, or another doubt; inactive means no such curve, though single readings can be large; an effect the other way counts as inactive or inconclusive.

SMILES	SW480 rereplic	DRD3 antagonist	MCF10A rerep	KB-V1 MDR tox	KB-3-1 cytotox	DRD3 agonist
Cc1ccc(NC(=O)C2CCCN2C(=O)NC2CCCCC2)c(C)c1 (centres undefined)	-5%	7	0%	i	i	-3
COc1cc(/C=C(\CC(=O)O)c2nc3ccccc3s2)ccc1OCC(=O)Nc1ccccc1F	-5%	45	?	i	i	5
CCC(=O)Nc1nnc(/C=C/c2ccc(OC)cc2)s1	?	-19	13%	i	i	-6
O=C(NCCN1CCOCC1)C1CCC(CNS(=O)(=O)c2ccc(Cl)cc2)CC1 (centres undefined)	4%	20	16µM*	i	i	16
O=C(NCc1ccccc1)c1cnc(N2CCCCC2)c2ccccc12	.	.	.	?	i	-4
Cc1cc(C)nc(N2CCCC(C(=O)Nc3cc(F)ccc3C)C2)n1 (centres undefined)	-2%	13	-4%	16µM*	i	3
OCc1ccccc1SSc1ccccc1CO	?	?	18µM*	?	?	-4
c1ccc(C2Oc3ccccc3C3CC(c4cccs4)=NN32)cc1 (centres undefined)	?	1	?	?	i	2
CCCCNC(=O)CSc1nc2ccc(N3CCOCC3)cc2c(=O)n1Cc1ccc(OC)cc1	-3%	-9	?	i	i	-5
CCOc1ccc2c(c1)C(C)=CC(C)(C)N2	0%	13	?	i	i	-33
CCC(C)NCCOc1ccc(C(C)(C)c2ccccc2)cc1 (centres undefined)	5%	?	?	?	?	-16
O=C(CSc1nnc(-c2cccnc2)n1Cc1ccco1)N1c2ccccc2Sc2ccccc21	-7%	-1	9%	6.5µM*	i	23
CCOc1ccc(NC(=O)CN2CCN(Cc3ccccc3)S2(=O)=O)cc1	.	.	.	i	i	5
O=C(NCc1ccco1)c1ccc(COc2ccccc2Cl)cc1	7%	-24	?	i	i	1
O=C(Nc1cc2c(cc1C(=O)c1ccccc1Br)OCCO2)c1cccc(Cl)c1	.	.	.	i	i	-8
O=C(Nc1ccc(Cl)cc1F)c1cnc2sc(N3CCOCC3)nn2c1=O	.	.	.	i	i	2
Cc1ccc(S(=O)(=O)[N-]c2nc3ccccc3nc2-n2cc[n+](Cc3ccccc3)c2)cc1	?	-6	?	i	i	-13
Cc1ccc2c(=O)cc(C(=O)Nc3sc4c(c3C(=O)NCc3ccco3)CCC4)oc2c1	.	.	.	i	?	-16
COc1ccc(C2=NOC(C(=O)N3CCCCCC3)C2)cc1OC (centres undefined)	-7%	-2	-7%	18µM*	i	0
Cc1c(C(=O)NN2CCCCC2)nn(-c2ccc(Cl)cc2Cl)c1-c1ccc(Cl)cc1	4%	.	13µM*	.	.	-22
COc1ccccc1N1CCN(C(=O)c2[nH]c(C(F)(F)F)nc2-c2ccccc2)CC1	.	?	.	?	5.8µM*	-11
COc1ccc2sc(N(CCCN(C)C)C(=O)c3ccc(S(=O)(=O)N4CCCC4)cc3)nc2c1	1%	-1	-2%	i	i	-8
Cc1cccc(-n2ncc(C(=O)Nc3ccc4c(c3)OCO4)c2C2CCN(C(=O)OC(C)(C)C)CC2)c1	.	.	.	i	i	-26
COc1c(Br)cc([N+](=O)[O-])c(OC)c1C(=O)NC(=O)Nc1c(Cl)cccc1Cl	?	2	?	?	i	7
COc1ccccc1CCn1cnc(-c2ccc(OC)c(OC)c2)c1C(C)C	.	1	.	i	?	-2
SMILES	SW480 rereplic	DRD3 antagonist	MCF10A rerep	KB-V1 MDR tox	KB-3-1 cytotox	DRD3 agonist
CC(C)(C)C(=O)Nc1cc2nn(-c3ccccc3)nc2cc1Cl	7.3µM*	36	?	i	i	2
O=C1/C(=C\c2ccc3ccccc3c2)CCCc2ccccc21	?	2	5.8µM*	7.3µM*	5.2µM*	-6
COc1ccc(-c2cccc(NS(=O)(=O)c3ccc(NC(C)=O)cc3)c2)nn1	.	.	.	i	?	1
CCC(C)(C)n1nnnc1C(c1cc2cc(OC)ccc2[nH]c1=O)N1CCc2ccccc21 (centres undefined)	7%	-3	-1%	18µM*	?	-6
COc1cc(C(=O)NC(CCSC)C(=O)Nc2ccc(N3CCOCC3)cc2)cc(OC)c1OC (centres undefined)	.	-73*	.	i	i	-4
O=C(C[N+]12CN3CN(CN(C3)C1)C2)c1ccc(I)cc1	.	.	.	i	i	.
Cc1cc(C)n(-c2nc3ccccc3c(=O)n2OCC#N)n1	16µM*	-17	?	?	?	-10
C[N+]1(CC(=O)c2c3ccccc3cc3ccccc23)CCOCC1	.	.	.	i	i	.
N#CC1CCCc2c1[nH]c1ccc([N+](=O)[O-])cc21 (centres undefined)	0%	3	6%	i	?	0
Cc1cc(Cl)cc(Br)c1OCCNCC(C)O (centres undefined)	-8%[9.22 µM]	-71*	1%	i	i	-13
CCCNC(=O)CCC(=O)N1Cc2cccc(OC)c2Oc2ncccc21	.	.	.	i	i	6
Cc1cc(C(=O)N2CCN(c3ccc([N+](=O)[O-])cc3)CC2)co1	3%	2	3%	i	i	-15
Nc1nnnn1/N=C/c1ccc(O)cc1	-12%	-22	?	i	i	1
OC(CNC1CCCc2ccccc21)COc1c(Cl)cccc1Cl (centres undefined)	?	-78*	?	i	i	-24
O=S(=O)(Nc1ccc(Cc2ccncc2)cc1)c1ccc(Cl)c(Cl)c1	?	7	53%	5.8µM*	?	-4
CCC(=O)Nc1cc2nn(-c3ccc(OC)cc3)nc2cc1C	-1%	-16	2%	i	i	2
O=C(NCc1cccnc1)c1cc(C2CCCN(C(=O)c3cccs3)C2)on1 (centres undefined)	.	-123*	.	i	i	-22
Cc1ccc(-n2c(=O)c3cccnc3n2CC(=O)Nc2cccc(C)c2C)cc1	.	.	.	i	i	-4
COc1cc(/C=C/c2nc3ccccc3nc2/C=C/c2cc(OC)c(OC)c(OC)c2)cc(OC)c1OC	.	.	.	i	?	.
CC(=O)NC(CCc1ccc(Cl)c(Cl)c1)c1cccc(O)c(=O)c1 (centres undefined)	.	?	.	8.2µM*	?	-6
COc1ccccc1N1CCN(S(=O)(=O)c2ccc(-c3ccno3)cc2OC)CC1	.	.	.	i	i	5
Cc1cccc(NC(=O)CSc2nc3c(oc4ccccc43)c(=O)n2-c2ccccc2)c1C	.	.	.	i	i	0
COc1ccc(CC(=O)NCCc2csc(-c3ccc(Cl)cc3)n2)cc1	.	.	.	0.92µM*	i	0
